Pf growth 48h = Primary qHTS for delayed death inhibitors of the malarial parasite plastid, 48 hour incubation; P. falciparum luciferase growth in erythrocytes, 48 h; Potency, µM (series often up to 28.7 µM), without a hit: at the highest dose activity change, negative = inhibition, most hits filed as inhibitors; 310,000 tested, 5.9% active; note: potency is the fitted concentration of half-maximal effect; % is set by controls: 0 for no effect and ±100 for the full control effect
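A one-generation exposure of luciferase-tagged malaria parasites in RPMI 1640/Albumax erythrocyte culture, 37 C and 5% CO2. Inhibition is inferred from decreased luminescence after adding detection reagent.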
Shiga inhibitor = A qHTS for Small Molecule Inhibitors of Shiga Toxin; Vero cells, Shiga toxin protein synthesis inhibition reporter; inhibition, % at 38.7 µM; 290,000 tested, 9.2% active; AID 2315, 2010; in the data active = inhibition mostly above about 28%, no sharp cut-off; inactive = mostly below about 43%; note: 0% is about no effect
NS1 function inh = qHTS Assay for Inhibitors of Influenza NS1 Protein Function; Potency, µM (series often up to 46.1 µM), without a hit: at the highest dose activity, positive = more growth; 270,000 tested, 0.4% active; calls by dose curve; note: potency is the fitted concentration of half-maximal effect; actives are rising curves; nearly all actives have a fitted effect of over 50% in size
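OD600 was taken as the measure of yeast growth restored by compound in an NS1-expressing S. cerevisiae strain. Cells had been washed out of glucose medium and diluted 1:100 into galactose -URA medium, pH 6.0.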
Sm TGR block = qHTS Assay for the Inhibitors of Schistosoma Mansoni Peroxiredoxins; Schistosoma mansoni thioredoxin glutathione reductase (TGR), Q962Y6; purified TGR, DTNB reduction, TNB absorbance 405 nm; Potency, µM (highest dose often 114 µM), for the others: top-dose activity change, negative = inhibition, most hits filed as inhibitors; 360,000 tested, 3% active; AID 485364, 2010; note: potency is the fitted concentration of half-maximal effect; % is set by controls: 0 for no effect and ±100 for the full control effect; nearly all actives have a fitted effect of over 60% in size
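First, TGR (20 nM dispensed) and NADPH were mixed with compound. Second, a 15 min room-temperature incubation followed. Third, further NADPH and then DTNB were added to start the reaction. Finally, TNB absorbance was monitored kinetically.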
Pf growth 96h = Primary qHTS for delayed death inhibitors of the malarial parasite plastid, 96 hour incubation. 320,000 tested, 6.9% active. Potency, µM (series often up to 28.7 µM), for the others: top-dose activity change, negative = inhibition, hits mostly inhibitors. P. falciparum luciferase reporter growth, 96 h; note: potency is the fitted concentration of half-maximal effect; % is set by controls: 0 for no effect and ±100 for the full control effect
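96 h incubation, 37 C, 5% CO2, of luciferase-reporter P. falciparum-infected RBCs (2% hematocrit, 0.05% parasitemia final) with test compounds; endpoint luminescence.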
Cycloheximide cs = Cycloheximide Counterscreen for Small Molecule Inhibitors of Shiga Toxin; cell reporter, cycloheximide protein synthesis inhibition counterscreen; max response, %; 300,000 tested, 12% active; AID 2314, 2010; in the data active = max response mostly above about 13%, no sharp cut-off; inactive = mostly below about 14%; note: read at 38.3 µM for the half of the compounds with a filed dose; 0% is about no effect
* hit, by the source's call; i = inactive; ? = inconclusive; . = no result given; [ ] = dose if it differs, or a comment. Only some compounds are listed: those with a hit (about 21% of all), similar ones and a draw of the others. Unless noted, calls come from the whole dose curve; as a rule, active = well fitted curve in the direction sought with a large enough effect; inconclusive = small, poorly fitted or top-dose-only effect, or another doubt; inactive = no such curve, though single readings can be large; an effect the other way counts as inactive or inconclusive.

SMILES | Pf growth 48h | Shiga inhibitor | NS1 function inh | Sm TGR block | Pf growth 96h | Cycloheximide cs
O=C(N/N=C/c1cc([N+](=O)[O-])ccc1O)c1ccncc1 | 8.3µM* | -6 | -11% | -3% | ? | -2
CCCc1c(O)c2ccccc2[nH]c1=O | 14% | 4 | 2% | 0% | -19% | -2
CNc1ncc(C(=O)c2ccc(Br)cc2)s1 | 339% | 81* | -1% | -7% | 389% | 44*
Cc1cc(C)c(NC(=O)C2CSCCS2)c(C)c1 (stereo not drawn) | 61% | 57* | 0% | 2% | 94% | 20*
CCN(CC)S(=O)(=O)c1cccc(C(=O)NC2CCCCC2)c1 | 19% | 19 | -5% | 4% | 1.7µM* | 12
COC(=O)Nc1ccc(SCC(=O)c2ccc(Cl)cc2)cc1 | 44% | 20 | 3% | 8% | ? | 9
O=C(N/N=C/c1ccccn1)c1cc(Br)ccc1O | ? | 48* | -78% | 6% | 9% | 32*
Cc1nn(-c2ccccn2)c2nc(-c3cccs3)cc(C(=O)NCc3ccco3)c12 | . | 39 | 23% | -25% | 10µM* | 19*
O=C(CCc1nnc(C2(c3ccc(Cl)cc3)CCC2)o1)NC1CC1 | 10µM* | -2 | 1% | 1% | -60% | 14*
O=C(NC1CCCC1)c1cc(S(=O)(=O)N2CCOCC2)c(Cl)cc1Cl | -30% | -11 | 1% | 13% | 4.7µM* | 6
COCCN1C(=O)c2cc(C(=O)Nc3cccc(F)c3)ccc2C1Nc1cccc(F)c1 (stereo not drawn) | -15% | -12 | 0% | -13% | ? | -4
CCCn1c(NC(=O)c2ccc(C)cc2)nc2ccccc21 | ? | 42* | -18% | 5% | ? | 17*
COc1ccc2c(c1)sc1ncc(C(=O)NCc3ccccc3F)c(=O)n12 | . | . | . | -1% | . | .
CCSc1nnc(NC(=O)[C@@H](NC(=O)c2ccccc2F)C(C)C)s1 | 0% | 12 | 1% | 0% | 5% | 8
O=C(CNC(c1ccccc1)c1ccccc1)Nc1ccccc1F | ? | 26 | -12% | 6% | ? | 0
COc1ccc(C)cc1N(CC(=O)NCCSCc1ccco1)S(=O)(=O)c1ccc(C)cc1 | 0% | 2 | -1% | 32µM* | -24% | -4
Cc1nonc1OCCn1c([N+](=O)[O-])cnc1C | 8% | -7 | 2% | . | 18% | -2
CCC1(OC(=O)CN)C(=O)OCc2c1cc1n(c2=O)Cc2cc3ccccc3nc2-1 (stereo not drawn) | 1.7µM* | 4 | -50% | 0% | 0.93µM* | 1
COc1ccc(NC(=O)c2c(C)oc3ccc(O)c(CN4CCN(Cc5ccccc5)CC4)c23)cc1 | . | . | . | 9% | . | .
Cc1ccc(-n2ncc3c2CC(C)(C)CC3NC(=O)CCn2cncn2)cc1 (stereo not drawn) | -6% | -13 | 9% | 0% | 10µM* | -1
COC(=O)c1ccc(CN2CCC(Oc3cccc(C(=O)N4CCOCC4)c3)CC2)cc1 | -1% | 1 | -3% | -1% | 0% | 11
C#CCOCCOCCOCCNc1nc(N2CCN(C(=O)CCCCCCCCCCNC(=O)[C@@H](CCSC)n3cc(CCO)nn3)CC2)nc(N2CCN(C(=O)CCCCCCCCCCNC(=O)[C@@H]([C@H](C)O)n3cc(C)nn3)CC2)n1 | 0.15µM* | . | . | -24% | 0.17µM* | .
COc1ccccc1CCNC(=O)c1ccc2c(c1)c(C)c(C)n2Cc1ccc(Cl)cc1 | . | . | . | 5% | . | .
Cn1c(=O)c2c(nc(Br)n2Cc2nnc(N)s2)n(C)c1=O | -12% | -6 | 6% | ? | 27% | -2
O=C(CN1CCN(c2ccccc2F)CC1)c1ccc(O)c(O)c1 | -6% | 10 | 0% | ? | -9% | 2
SMILES | Pf growth 48h | Shiga inhibitor | NS1 function inh | Sm TGR block | Pf growth 96h | Cycloheximide cs
CCC(C)NC(=O)c1csc2c1CCCCC2 (stereo not drawn) | 8% | -7 | -72% | -3% | . | -1
COc1ccc(C2=CC3=C(Br)C(=O)C(C)(OC(=O)C4CCCC4)C(=O)C3=CO2)cc1 (stereo not drawn) | 0% | -4 | -77% | 7.1µM* | 38% | -4
Cc1nc(NC(=O)c2ccc(Br)o2)sc1C | . | 63* | -62% | -8% | 188% | 45*
COC(=O)Nc1ccc(SCC(=O)c2ccccc2)cc1 | 31% | 62* | . | -11% | 35% | 51*
O=C(N/N=C/c1ccccn1)c1ccc([N+](=O)[O-])cc1Cl | -13% | . | 6% | 2% | -85% | 28*
COC(=O)c1sc2ccccc2c1C(=O)OC | -1% | -7 | -1% | -4% | . | 6
COc1cc(Cl)c(CN2CCC(CCC(=O)NC3CC3)CC2)cc1OC | 0% | -5 | 8% | 5% | ? | -1
COc1ccc(OC2C(=O)N(Cc3ccc4c(c3)OCO4)C2c2sccc2C)cc1 (stereo not drawn) | ? | -25 | 4% | 9% | 4.1µM* | -1
COC(=O)/C(=C/c1ccco1)NC(=O)c1ccccc1 | -9% | 4 | 8% | -5% | 50% | 4
CC(=O)N1c2ccc(S(=O)(=O)N3CCC(C(=O)Nc4ccccn4)CC3)cc2CC1C (stereo not drawn) | ? | 13 | 4% | -23% | 5.9µM* | -4
O=[N+]([O-])c1ccc(-c2nc(C(Cl)Cl)c3ccccc3n2)cc1 | ? | 14 | 0% | 0% | ? | -2
Clc1cccc(N/N=C/c2ccncc2)c1 | 2.6µM* | 20 | -23% | -2% | -20% | 31*
O=C(c1cc2ccccc2c(=O)o1)N1CCCc2ccccc21 | -15% | 50 | 1% | 22% | ? | 17*
C=C(NC(=O)C(=C)NC(=O)c1csc(C2=N[C@@H]3c4csc(n4)[C@@H]4NC(=O)c5csc(n5)[C@@H]([C@](C)(O)[C@H](C)O)NC(=O)[C@@H]5CSC(=N5)/C(=C/C)NC(=O)[C@@H]([C@H](C)O)NC(=O)c5csc(n5)[C@]3(CC2)NC(=O)[C@@H](C)NC(=O)C(=C)NC(=O)[C@@H](C)NC(=O)[C@@H]([C@@H](C)CC)N[C@H]2C=Cc3c([C@H](C)O)cc(nc3[C@@H]2O)C(=O)O[C@H]4C)n1)C(N)=O | 5.7µM* | . | . | . | 4.1µM* | .
CCc1ccc(-c2nc(-c3cc4ccccc4oc3=O)sc2C)cc1 | . | . | . | -22% | . | .
CCC1C(=O)NCCN1C(=O)c1ccc2nc(Cc3cccc(Cl)c3)oc2c1 (stereo not drawn) | 7% | -9 | -6% | 0% | ? | -1
COc1cccc(-c2nc3c(c(SCC(=O)Nc4cc(C)ccc4C)n2)Cc2c(CO)cnc(C)c2O3)c1 | . | . | . | -1% | . | .
COc1ccccc1CCNC(=O)c1csc2c1CCCC2 | ? | 38* | . | 14% | ? | 13
COCCN1Cc2cccc(C(=O)Nc3ccc(Cl)cc3Cl)c2C1=O | . | . | . | 3% | . | .
CCOC(=O)c1sc2nc(CSc3ccccc3)nc(N3CCCN(C)CC3)c2c1C | ? | -8 | 0% | -32% | ? | -4
Nc1c(-c2ccsc2)cnc2ncnn12 | 18% | 2 | . | 3% | ? | 11
O=S(=O)(c1ccccc1)N1CCN=C1SCc1cccc(Cl)c1 | ? | -2 | -20% | -9% | 12µM* | -5
